Experiments:
Assay in all cases: Spec-seq (EMSA and sequencing of bound and unbound bands); 100 nM BATFx-JUNB, 1 uM dsDNA library, 50 mM K acetate, 20 mM Tris-acetate, 10 mM Mg acetate, 100 ug/ml BSA, pH 7.9, 10% glycerol, 30 min on ice; native 9% PAGE at 4 C; low values mean tight binding
Conditions in all cases: protein: recombinant;recombinant; tags: N-terminal mCherry-TEV, cleaved off;C-terminal 6His; copies: 1;1; dsDNA, one strand shown
BATF;JUNB = target: T1, BATF;JUNB (human;human, UniProt Q16520;P17275 1-125;148-347, |)
T1 sequence 1: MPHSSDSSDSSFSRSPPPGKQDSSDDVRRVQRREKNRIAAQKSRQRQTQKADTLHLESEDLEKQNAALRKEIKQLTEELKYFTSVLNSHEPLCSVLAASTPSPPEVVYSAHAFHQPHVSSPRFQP
T1 sequence 2: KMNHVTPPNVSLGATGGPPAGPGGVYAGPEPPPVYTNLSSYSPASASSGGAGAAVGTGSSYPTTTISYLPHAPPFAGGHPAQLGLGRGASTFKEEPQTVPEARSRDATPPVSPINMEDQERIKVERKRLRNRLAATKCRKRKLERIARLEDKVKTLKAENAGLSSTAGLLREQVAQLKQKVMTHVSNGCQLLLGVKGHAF
Method in brief: (§1)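 The protein, at 100 nM, was incubated with 1 μM double-stranded degenerate DNA library for 30 min on ice in NEB Cutsmart buffer with 10% glycerol, then resolved by native 9% PAGE at 4 °C. Excised bound and unbound bands were PCR-barcoded and Illumina-sequenced, and each sequence's relative binding energy in kT is −ln of its bound/unbound read-count ratio.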

BATF2 (bZIP);JUNB = target: T2, BATF2 (bZIP);JUNB (human;human, UniProt Q8N1L9;P17275 1-142;148-347, |)
T2 sequence 1: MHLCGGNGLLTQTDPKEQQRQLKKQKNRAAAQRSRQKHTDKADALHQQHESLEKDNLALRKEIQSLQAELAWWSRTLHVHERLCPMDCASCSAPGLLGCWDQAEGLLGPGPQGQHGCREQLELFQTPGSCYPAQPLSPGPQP
T2 sequence 2: T1 sequence 2
Method in brief: as §1

BATF3;JUNB = target: T3, BATF3;JUNB (human;human, UniProt Q9NR55;P17275 1-127;148-347, |)
T3 sequence 1: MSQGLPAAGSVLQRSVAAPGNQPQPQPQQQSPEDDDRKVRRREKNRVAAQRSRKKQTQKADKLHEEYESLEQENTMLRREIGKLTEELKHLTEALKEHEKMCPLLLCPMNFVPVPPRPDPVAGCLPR
T3 sequence 2: T1 sequence 2
Method in brief: as §1

| Sequence | binding signal (BATF;JUNB) [kT] | binding signal (BATF2 (bZIP);JUNB) [kT] | binding signal (BATF3;JUNB) [kT] |
| --- | --- | --- | --- |
| GATAGTCTCATTTTCACCCCGTGAAATTACTCATTTGTTCCATTACAGTATCTGT | -0.755 | -0.323 | -0.827 |
| GATAGTCTCATTTTCACCCCGTGAAATGAGGCAGTTGTTCCATTACAGTATCTGT | 0.781 | 1.36 | 1.27 |
| GATAGTCTCATTTTCACCCCGTGAAATGAGTCCTTTGTTCCATTACAGTATCTGT | 0.17 | 1.09 | 0.708 |
| GATAGTCTCATTTTCACCCCGTGAAATGGGTCATTTGTTCCATTACAGTATCTGT | 0.293 | 0.704 | 0.458 |
| GATAGTCTCATTTTCACCCCGTGAAACTCAGTCATTGTTCCATTACAGTATCTGT | -0.328 | 0.236 | 0.0164 |
| GATAGTCTCATTTTCACCCCGTGAAAGGAGTCATTTGTTCCATTACAGTATCTGT | -0.0687 | 0.569 | 0.243 |
| GATAGTCTCATTTTCACCCCGTGAAAATGCGTCATTGTTCCATTACAGTATCTGT | -1.01 | -0.552 | -1.11 |
| GATAGTCTCATTTTCACCCCGTGAAATGAGTTACTTGTTCCATTACAGTATCTGT | 0.198 | 0.967 | 0.809 |
| GATAGTCTCATTTTCACCCCGTGAAATGAGTAACTTGTTCCATTACAGTATCTGT | -0.237 | 0.714 | 0.295 |
| GATAGTCTCATTTTCACCCCGTGAAATGACCCAATTGTTCCATTACAGTATCTGT | 0.427 | 0.768 | 0.601 |
| GATAGTCTCATTTTCACCCCGTGAAATGACGTCTTTGTTCCATTACAGTATCTGT | -0.0562 | 0.447 | -0.318 |
| GATAGTCTCATTTTCACCCCGTGAAATGAGCCAGTTGTTCCATTACAGTATCTGT | 0.487 | 1.33 | 1.1 |
